PubChem BioAssay

Tests used:
[1] = system: Human papillomavirus type 1a protein E7 (residues 44-93); test: HPV1a E7 fragment binders on microarrays, primary screen, biochemical, small-molecule microarray, residues 44-93, 635 nm fluorescence (AID 1108); conditions: small-molecule microarray binding, fluorescence 635 nm; higher = more signal;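 note: E7 fragment applied at 1 µg/mL in TBST for 1 h at 4 C; score combines spot fluorescence with its signal to noise ratio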
[2] = modulators of HCV replicon luciferase signal, primary screen, HCV replication inhibitor project, Huh7 cells, luciferase reporter (AID 1109); conditions: 48 h, higher = more signal;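 note: huh7 hepatoma cells harbouring a luciferase neomycin HCV replicon reporter; luciferase luminescence as measure of HCV replicon replication; test concentration not given here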
[3] = target: Left-right determination factor 2 (Homo sapiens) (UniProt O00292); test: LEFTY2 binders on small-molecule microarrays, primary screen, biochemical, small-molecule microarray, 635 nm fluorescence scan (AID 1110); conditions: LEFTY2 binding, higher = more signal
[4] = target: Calmodulin-1 (Homo sapiens) (UniProt P0DP23); test: CALM1 binders on microarrays, EGTA buffer, profiling panel, biochemical, small-molecule microarray, Cy5-labelled CALM1 (AID 1111); conditions: Cy5-CALM1 binding fluorescence, higher = more signal;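 note: labelled calmodulin applied in Tris saline Tween buffer holding calcium plus EGTA and DTT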
[5] = target: Calmodulin-1 (Homo sapiens) (UniProt P0DP23); test: calcium-bound CALM1 binders on microarrays, profiling panel, artefact control for SMM control-protein annotation, biochemical, small-molecule microarray, Cy5-labelled CALM1, plus calcium (AID 1112); conditions: Cy5-CALM1 binding fluorescence, higher = more signal;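 note: score merges spot fluorescence with signal to noise from triplicate slides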
[6] = small-molecule microarray binders of probe aWnt5a, primary screen, biochemical, biotinylated probe, 635/667 nm fluorescence (AID 1113); conditions: higher = more signal;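 note: score merges 667 nm fluorescence intensity with signal-to-noise per printed feature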
[7] = small-molecule microarray binders of probe aShh, primary screen, biochemical, biotinylated probe, 635/667 nm fluorescence (AID 1114); conditions: higher = more signal;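 note: probe is biotin-labelled aShh protein from a stem cell growth factor screen; measures binding of labelled protein to compounds printed on the slide; score merges feature fluorescence at 667 nm with signal-to-noise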
[8] = small-molecule microarray binders of probe aNog, primary screen, biochemical, biotinylated probe, 635/667 nm fluorescence (AID 1115); conditions: higher = more signal;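 note: probe is biotinylated aNog protein used at 0.15 µg/mL for 1 h at 4 C; z-score combines 667 nm fluorescence of each spot with its signal to noise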
[9] = target: Torsin-1A-interacting protein 1 (Homo sapiens) (UniProt Q5JTV8); test: LAP1 binders from COS7 cell lysate, primary screen, small-molecule microarray, 635/667 nm fluorescence (AID 1116); conditions: COS7-hLAP1 lysate binding, 635 nm fluorescence, higher = more signal
[10] = target: Alpha-bungarotoxin (Bungarus multicinctus) (UniProt P60615); test: alpha-bungarotoxin binders on microarray, profiling panel, artefact control for SMM control protein annotation, biochemical, small-molecule microarray, Alexa647 label, 635/667 nm fluorescence (AID 1117); conditions: alpha-BTX-A647 binding fluorescence, higher = more signal
Sequence of Alpha-bungarotoxin (Bungarus multicinctus) (P60615 whole entry, looked up): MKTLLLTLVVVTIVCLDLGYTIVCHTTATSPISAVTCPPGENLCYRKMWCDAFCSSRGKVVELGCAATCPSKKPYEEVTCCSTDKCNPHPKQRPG

Sequence of Torsin-1A-interacting protein 1 (Homo sapiens) (Q5JTV8 whole entry, looked up): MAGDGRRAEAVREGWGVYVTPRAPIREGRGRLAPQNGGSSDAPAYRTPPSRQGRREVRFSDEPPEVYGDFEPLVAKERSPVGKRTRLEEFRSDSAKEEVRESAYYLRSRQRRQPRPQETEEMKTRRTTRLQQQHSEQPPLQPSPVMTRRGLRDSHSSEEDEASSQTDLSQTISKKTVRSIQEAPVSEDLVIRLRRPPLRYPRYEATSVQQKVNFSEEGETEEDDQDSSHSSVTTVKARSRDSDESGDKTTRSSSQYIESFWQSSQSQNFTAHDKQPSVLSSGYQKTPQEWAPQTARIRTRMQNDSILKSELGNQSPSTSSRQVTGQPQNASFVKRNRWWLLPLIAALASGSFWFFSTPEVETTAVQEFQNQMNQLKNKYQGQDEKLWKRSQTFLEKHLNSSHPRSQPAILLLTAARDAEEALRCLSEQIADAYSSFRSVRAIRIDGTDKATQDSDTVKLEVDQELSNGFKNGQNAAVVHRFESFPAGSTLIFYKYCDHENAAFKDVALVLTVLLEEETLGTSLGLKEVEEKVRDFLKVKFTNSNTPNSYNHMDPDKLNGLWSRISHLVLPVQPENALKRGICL
Sequence of Left-right determination factor 2 (Homo sapiens) (O00292 whole entry, looked up): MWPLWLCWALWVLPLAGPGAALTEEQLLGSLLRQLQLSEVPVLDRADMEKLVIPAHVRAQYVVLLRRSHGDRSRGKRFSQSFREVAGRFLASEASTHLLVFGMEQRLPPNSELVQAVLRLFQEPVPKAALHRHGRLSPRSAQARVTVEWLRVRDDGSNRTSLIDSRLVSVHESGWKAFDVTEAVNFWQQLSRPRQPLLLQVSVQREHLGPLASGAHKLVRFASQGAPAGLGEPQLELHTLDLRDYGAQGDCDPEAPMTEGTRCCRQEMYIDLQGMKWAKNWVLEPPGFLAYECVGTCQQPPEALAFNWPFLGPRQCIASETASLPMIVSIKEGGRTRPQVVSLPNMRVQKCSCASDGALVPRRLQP

Row | SMILES | composite z-score [1] | z-score [2] | composite z-score [3] | composite z-score [4] | composite z-score [5] | composite z-score [6] | composite z-score [7] | composite z-score [8] | composite z-score [9] | composite z-score [10]
1 | COc1ccc([Si](C)(C)[C@H]2[C@H](CCO)O[C@@]3(C(=O)N(Cc4cccc(N5C(=O)c6cccc7cccc5c67)c4)c4ccccc43)[C@@H]2C)cc1 | 1.06 | -4.97 | -0.652 | 1.04 | 0.591 | 0.0618 | 0.0121 | 0.741 | 0.116 | 0.621
2 | O=C(NCc1ccccc1)[C@@H]1c2ccccc2C(=O)N(Cc2cc(F)cc(C(F)(F)F)c2)[C@H]1c1ccc(CO)cc1 | 1.44 | -0.132 | -0.244 | -0.174 | -0.707 | -0.096 | 0.163 | -0.339 | 1.15 | 0.258
3 | O[C@@H](Cc1ccccc1)[C@@H](/C=C/c1ccccc1)NCc1ccccc1Br | -1.16 | -1.38 | -1.56 | -0.793 | -0.43 | -0.109 | -0.17 | -0.445 | -0.962 | -0.869
4 | [N-]=[N+]=NCc1ccccc1C[C@@]1(C(=O)NCc2ccccc2)N=C(c2ccc(OCCCO)cc2)O[C@@H]1c1ccccc1CN=[N+]=[N-] | -0.0428 | -2.52 | -0.372 | 1.51 | 0.924 | 0.178 | 0.274 | 1.88 | 2.59 | 1.49
5 | COC(=O)c1nc2oc1CC[C@@H](CO)NC(=O)N(C)Cc1cn(nn1)C[C@H](Cc1ccccc1)NC2=O | -0.205 | 1.34 | -1.11 | -0.423 | 0.376 | -0.129 | 0.0639 | 0.582 | 0.481 | 0.981
6 | [N-]=[N+]=NCc1ccccc1C[C@]1(C(=O)NCc2ccccc2)COC(c2ccc(OCCCO)cc2)=N1 | 0.953 | -3.59 | -0.0623 | 0.614 | 0.345 | 0.027 | 0.0483 | -0.415 | 1.04 | 0.188
7 | [N-]=[N+]=NCc1ccccc1[C@H]1OC(c2ccc(OCCCO)cc2)=N[C@@]1(Cc1ccccc1)C(=O)O | 1.38 | -2.64 | 0.115 | 1.46 | 0.484 | 0.0079 | 0.199 | -0.204 | 0.875 | 0.96
8 | O=C1OCC=C[C@H]2OC34C=CCN(CCN5CCOCC5)C(=O)[C@H]3N(CCCCCCO)C(=O)[C@@H]4[C@@H]12 (stereo not given in full) | -0.139 | -0.413 | -0.207 | -0.238 | -0.695 | -0.176 | -0.0904 | 0.0395 | 1.37 | 0.0977
9 | CC(C)C(=C=CC[C@H](O)c1ccccc1OCCO)CCO | 1.31 | -1.32 | -0.378 | -0.274 | 0.0647 | -0.0643 | 0.0639 | -0.0546 | 1.02 | 1.92
10 | CCOC(=O)C1=C[C@@H](C(C)(C)C)N(S(=O)(=O)c2ccc(C)cc2)[C@H]1c1ccc(Cl)c(Cl)c1 | 1.34 | -0.501 | 0.595 | 1.46 | 0.122 | -0.154 | 0.213 | 0.863 | 0.735 | 1.35
11 | [N-]=[N+]=NCc1ccccc1C[C@]1(C(=O)N2CCOCC2)N=C(c2ccc(OCCCO)cc2)O[C@H]1c1ccccc1 | 1.25 | -3.07 | -0.712 | 1.4 | 0.886 | -0.0203 | 0.207 | -0.376 | 0.68 | 1.02
12 | CN(C)CCCCNC(=O)[C@@H]1C[C@@H]2C(=O)N[C@@H](CCCCN)C(=O)N2[C@@H]1c1cccc(OCCO)c1 | 0.572 | -0.289 | -1.55 | -0.328 | -0.547 | -0.12 | 0.0735 | 0.42 | 0.482 | -0.863
13 | C=CCNC(=O)[C@H]1[C@@H]2C(=O)O[C@@H](c3ccccc3)[C@@H](c3ccccc3)N2[C@@H](c2ccc(O)cc2)[C@]12C(=O)Nc1ccc(C#Cc3ccc(OC)cc3)cc12 | 0.758 | -2.06 | 0.884 | 0.664 | -0.367 | -0.219 | 0.278 | 0.409 | 1.31 | 0.196
14 | C=CC[C@@]1(C(=O)NCc2ccccc2)N=C(c2ccc(OCCCO)cc2)O[C@@H]1c1ccccc1CN=[N+]=[N-] | 1.41 | -2.31 | -0.511 | 1.13 | 0.429 | 0.0676 | 0.448 | 0.622 | 1.1 | 1.28
15 | C=CCN1C(=O)[C@]2(COC(c3ccc(OCCCO)cc3)=N2)Cc2ccccc21 | 1.17 | -0.347 | -0.352 | -0.0567 | 0.0613 | 0.227 | 0.0253 | 0.795 | 2.59 | 1.48
16 | COc1ccc(C#Cc2ccc3c(c2)[C@]2(C(=O)N3)[C@H](C(=O)N3CCc4cc(OC)c(OC)cc4C3)[C@H]3C(=O)O[C@H](c4ccccc4)[C@H](c4ccccc4)N3[C@@H]2c2ccc(OCCO)cc2)cc1 | 1.39 | -0.864 | 0.483 | 0.861 | -0.0312 | 0.027 | 0.0469 | -0.551 | 0.692 | 0.992
17 | COC(=O)[C@@]1(Cc2ccc(OC)cc2)[C@H]2c3cc(C(=O)N(C)C)n(Cc4ccc(OC)c(OC)c4)c3C[C@H]2CN1C(=O)c1ccccc1 | 1.46 | -1.09 | 0.0549 | 1.8 | 1.08 | 0.294 | 0.173 | 1.03 | 1.15 | 1.73

Row | SMILES | composite z-score [1] | z-score [2] | composite z-score [3] | composite z-score [4] | composite z-score [5] | composite z-score [6] | composite z-score [7] | composite z-score [8] | composite z-score [9] | composite z-score [10]
18 | COCCOC(=O)N1C(=O)[C@@]2(c3ccccc31)[C@H](C(=O)N1CCCCCCC1)[C@H]1C(=O)O[C@H](c3ccccc3)[C@H](c3ccccc3)N1[C@@H]2c1ccccc1OCCO | 1.36 | -1.78 | 0.941 | 2.43 | 1.43 | 0.883 | 2.65 | 2.48 | 4.19 | 2.36
19 | C=C(CCCC)/C(=C/C[C@H](OC(C)=O)c1ccc(CO)o1)c1cc(C(=O)OC)ccc1OC | 1.4 | -1.58 | 0.305 | 0.184 | -0.592 | -0.101 | 0.0639 | 0.116 | 0.599 | 1.44
20 | CN1C(=O)C2C=CC(C(O)c3ccccc3)N(NC(=O)OC(C)(C)C)C2C1=O (stereo not given) | 1.32 | 0.316 | -0.474 | 0.347 | -0.197 | -0.1 | -0.221 | 0.401 | 0.452 | 0.966
21 | O=C1O[C@@H](c2ccccc2)[C@@H](c2ccccc2)N2[C@@H](c3ccc(O)cc3)[C@]3(C(=O)Nc4ccc(C#CCCO)cc43)[C@@H](C(=O)O)[C@H]12 | 0.449 | 0.386 | -0.233 | 2.19 | 0.933 | 0.485 | 0.86 | 2.63 | 1.66 | 2.14
22 | CC(=O)N1Cc2ccccc2C[C@@]2(N=C(c3ccc(OCCCO)cc3)O[C@H]2c2ccccc2)C1=O | 0.671 | -2.83 | 0.587 | 1.26 | 0.465 | -0.0051 | 0.0895 | 0.909 | 2.05 | 2.37
23 | CC[C@@H]1C=C(C(=O)O)[C@H](c2ccc(C(C)C)cc2)N1S(=O)(=O)c1ccc(C)cc1 | 1.27 | -0.868 | 0.615 | 2.38 | 0.692 | 0.019 | 0.519 | -0.443 | 2.19 | 2.12
24 | Cc1ccc(N2C(=O)c3ccccc3[C@@H](C(=O)NC(C)C)[C@@H]2c2ccc(CO)cc2)nc1 | -0.191 | -0.301 | 0.0413 | -0.973 | -0.754 | 0.0101 | -0.291 | -0.493 | 2.09 | -0.719
25 | O=C1OCCC=C[C@H]2OC34C=CCN(CCN5CCOCC5)C(=O)[C@H]3N(CCO)C(=O)[C@@H]4C12 (stereo not given in full) | -1.74 | 0.18 | 0.601 | -1.72 | -1.21 | -0.181 | -0.338 | -0.467 | 0.0029 | -1.01
26 | COc1ccc([Si](C)(C)[C@H]2[C@H](CC(=O)N3CCC[C@H]3CO)O[C@@]3(C(=O)N(Cc4cccc(N5CCC5=O)c4)c4ccccc43)[C@@H]2C)cc1 | 1.41 | -2.36 | 0.992 | -0.105 | -0.363 | -0.0203 | 0.265 | 0.572 | 0.901 | 0.872
27 | COc1c(C)cc(-c2cc3c(c(-c4ccccc4)n2)[Si](C(C)C)(C(C)C)O[C@H]3c2ccccc2)cc1C | -0.217 | -0.526 | -0.009 | -0.0867 | -0.24 | -0.006 | -0.147 | -0.482 | 0.38 | 0.614
28 | Cc1ccc(N2C(=O)c3ccccc3[C@](C)(C(=O)NCCN3CCOCC3)[C@@H]2c2ccc(CO)cc2)nc1 | -0.742 | 0.548 | -1.28 | -0.597 | -0.583 | -0.228 | 0.0442 | -0.244 | -0.869 | -1.44
29 | C[C@H]1C2[C@H](Cc3ccccc3)NC(=O)[C@]23C(=O)N[C@H](Cc2ccccc2)C(=O)N[C@H](Cc2ccccc2)C(=O)NC/C=C/CCC/C=C/C3[C@@H]2O[C@]12C (stereo not given in full) | 1.39 | 0.554 | -0.0974 | -0.343 | -1.28 | -0.124 | -0.123 | -0.0662 | -0.564 | 0.617
30 | Cc1ccc(N2C(=O)c3ccccc3[C@@H](C(=O)NCC(C)C)[C@@H]2c2ccc(CO)cc2)nc1 | -0.369 | -0.216 | -1.31 | -0.617 | -0.259 | -0.176 | -0.0709 | -0.518 | 0.219 | -0.688
31 | Cc1ccc(S[C@]2(C(=O)NCC(F)(F)F)CC(=O)N(C3Cc4ccccc4C3)[C@@H]2c2ccc(CO)cc2I)cc1 | -0.263 | -1.55 | -1.56 | -0.0026 | 0.994 | -0.184 | -0.197 | 2.14 | 0.265 | 0.918
32 | O=C1c2ccccc2[C@](Cc2ccccc2I)(C(=O)O)[C@H](c2ccc(CO)cc2)N1Cc1ccccc1C(F)(F)F | 1.46 | -0.702 | -0.422 | 1.08 | -0.604 | -0.0006 | -0.0382 | 0.689 | -0.0086 | 1.58
33 | C=CCC(OC(C)=O)[C@@H]1[C@@H](N(Cc2cc3ccccc3o2)C(=O)c2ccc(C)cc2)c2cc(OCCCO)ccc2N1C(=O)c1ccc(-c2ccccc2)cc1 (stereo not given in full) | 0.182 | -1.67 | 0.36 | -0.259 | 0.544 | -0.0529 | 0.0141 | -0.374 | 0.285 | 0.169
34 | C=CCOC(=O)[C@@H]1[C@H]2C(=O)O[C@H](c3ccccc3)[C@H](c3ccccc3)N2[C@H](c2ccc(OCCOC(=O)[C@H]3C[C@H]4C(=O)N[C@@H](Cc5ccccc5)C(=O)N4[C@H]3c3ccc(O)cc3)cc2)[C@@]12C(=O)Nc1ccc(I)cc12 | 1.06 | -2.78 | 0.866 | -0.0584 | -1.26 | -0.135 | 0.302 | 0.116 | 1.03 | 1.66
